Screening data (PubChem)
An excerpt weighted towards active compounds, which were near 3.8% of everything screened.
VDR inhibitor – vitamin D3 receptor (human) inhibition; P11473; VDR-SRC2-3 peptide fluorescence polarization, 2 h; Potency, µM, for the others: max response, negative = inhibition, most hits filed as inhibitors; 0.93% of 400,000 active; note: potency is the fitted concentration of half-maximal effect; % is set by controls: 0 for no effect and ±100 for the full control effect
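Signal is fluorescence polarization, reporting how far test compounds block the interaction of VDR with the SRC2-3 coregulator peptide after a 2 h room-temperature incubation.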
KCNH2 3.1 inh – blocks the human KCNH2 3.1 channel isoform. 0.95% of 340,000 active. U2OS KCNH2 3.1, thallium flux FluxOr; active compounds read low. activity change, % (tested at about 1.8 µM);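 active = maximum activity change below -70%; inconclusive = maximum activity change from -70% to -50%; inactive = maximum activity change above -50%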;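 note: thallium influx rate constant from kinetic fluorescence after stimulation buffer; % is set by controls: 0 for no effect and ±100 for the full control effect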
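Kinetic fluorescence (2 min after stimulation buffer) measures Tl+ influx through KCNH2 3.1 expressed by viral transduction in U2OS cells; the rate constant is normalized against DMSO controls serving as positive and negative references.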
hERG WT inh – KCNH2 (human, wildtype) channel inhibition | U2OS, BacMam KCNH2, thallium flux FluxOr; active compounds read low | 0.37% of 340,000 active | activity change, % at 1.84 µM;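 active = maximum activity change below -70%; inconclusive = maximum activity change between -70% and -50%; inactive = maximum activity change above -50%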; note: % is set by controls: 0 for no effect and ±100 for the full control effect
Target sequence (Q12809 whole entry, looked up): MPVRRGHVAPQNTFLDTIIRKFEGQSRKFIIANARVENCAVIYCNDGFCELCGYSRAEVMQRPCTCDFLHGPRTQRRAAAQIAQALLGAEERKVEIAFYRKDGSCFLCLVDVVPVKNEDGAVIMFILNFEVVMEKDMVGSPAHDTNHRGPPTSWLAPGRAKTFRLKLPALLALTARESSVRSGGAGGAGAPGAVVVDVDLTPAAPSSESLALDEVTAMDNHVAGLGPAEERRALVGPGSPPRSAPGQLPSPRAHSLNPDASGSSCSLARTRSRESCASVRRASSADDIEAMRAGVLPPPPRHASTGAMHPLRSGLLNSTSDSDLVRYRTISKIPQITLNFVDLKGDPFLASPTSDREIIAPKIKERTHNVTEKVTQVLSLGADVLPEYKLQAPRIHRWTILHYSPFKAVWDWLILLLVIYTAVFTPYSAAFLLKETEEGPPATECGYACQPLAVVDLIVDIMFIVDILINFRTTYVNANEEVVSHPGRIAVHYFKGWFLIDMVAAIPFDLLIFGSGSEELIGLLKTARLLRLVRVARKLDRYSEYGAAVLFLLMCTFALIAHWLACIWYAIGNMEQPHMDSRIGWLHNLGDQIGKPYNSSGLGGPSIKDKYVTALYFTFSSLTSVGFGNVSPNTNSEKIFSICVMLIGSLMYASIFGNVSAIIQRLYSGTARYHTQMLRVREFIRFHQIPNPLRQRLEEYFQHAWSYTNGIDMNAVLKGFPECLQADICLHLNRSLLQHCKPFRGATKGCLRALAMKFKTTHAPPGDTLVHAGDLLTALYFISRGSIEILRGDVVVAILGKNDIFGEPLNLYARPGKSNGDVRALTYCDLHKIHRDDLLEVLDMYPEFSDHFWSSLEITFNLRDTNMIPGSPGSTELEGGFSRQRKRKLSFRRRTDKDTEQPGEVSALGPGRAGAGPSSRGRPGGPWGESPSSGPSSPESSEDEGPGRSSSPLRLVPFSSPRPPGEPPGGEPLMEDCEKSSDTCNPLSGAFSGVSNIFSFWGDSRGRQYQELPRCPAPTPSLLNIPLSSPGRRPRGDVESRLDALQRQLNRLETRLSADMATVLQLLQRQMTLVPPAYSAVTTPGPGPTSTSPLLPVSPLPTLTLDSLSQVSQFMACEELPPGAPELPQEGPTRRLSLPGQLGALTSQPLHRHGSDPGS
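U2OS cells transduced with wild-type KCNH2 virus are loaded with FluxOr dye for 45 min, and thallium flux is measured in kinetic reads before and after stimulation buffer. Rate constants are normalized to DMSO controls.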
CBFb-RUNX1 inh – inhibitors of human CBF-beta and RUNX1 interaction | Q01196+Q13951 | AlphaScreen CBFb-His/RUNX1-biotin binding, biochemical | Potency, µM (doses to about 59.8 µM), for inactives: top-dose activity, negative = inhibition, hits mostly inhibitors | 230,000 tested, under 10 active; note: % of control where 0% means no effect
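CBFb-His/RUNX1-biotin, 30 nM each, preincubated 20 min RT; compound 15 min RT; Ni + streptavidin beads 50 ng each, 90 min RT; AlphaScreen read.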
MBNL1 CUG block – inhibitors of human MBNL1 binding to CUG repeat RNA. TR-FRET MBNL1-His/biotin-(CUG)12 binding, 665/545 ratio. 0.036% of 280,000 active. Potency, µM (series often up to 57.5 µM), for inactives: at the highest dose activity change, negative = inhibition, hits mostly inhibitors. AID 2675; active = well fitted inhibition curve with a large enough effect in the signal ratio, with a control signal flat, not every such curve was filed as active; inconclusive = small, poorly fitted or top-dose-only effect, or effect the other way, or a change in a side signal; inactive = no such curve, though single readings can be large or run the other way; the % refers to the signal ratio; note: potency is the fitted concentration of half-maximal effect; % is set by controls: 0 for no effect and ±100 for the full control effect
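Ratiometric TR-FRET (665 over 545 nm, excitation 340 nm) tracks disruption of MBNL1-His/biotin-(CUG)12 complex after 60 min at room temperature, with compounds at 92 nM to 58 uM final.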
PLK1 PBD block – blocks phosphopeptide binding to human PLK1 polo-box domain; Plk1 PBD binding of FITC phosphopeptide, fluorescence polarization; Potency, µM, for inactives: max response, negative = inhibition, hits mostly inhibitors; 2.8% of 360,000 active; note: potency is the fitted concentration of half-maximal effect; series mostly up to about 57 µM; % is set by controls: 0 for no effect and ±100 for the full control effect; nearly all actives have a fitted effect of over 65% in size
* marks the source's active call; other numbers are inactive results. Unless noted, calls come from the whole dose curve; as a rule, active = well fitted curve in the direction sought with a large enough effect; inconclusive = small, poorly fitted or top-dose-only effect, or another doubt; inactive = no such curve, though single readings can be large; an effect the other way counts as inactive or inconclusive.

For Cc1cccc(N(C)S(=O)(=O)c2c(C)[nH]c(C)c2C(=O)N2CCCC2)c1 the results were VDR inhibitor -25%, KCNH2 3.1 inh 7, hERG WT inh -7, MBNL1 CUG block -5% and PLK1 PBD block 24µM*.
Cc1ccc(C(=O)N2CCc3cc(CNS(=O)(=O)c4ccc(Cl)s4)ccc32)cc1 was read as VDR inhibitor 6%.
Screening COc1ccc(C(=S)Nc2ccc(C)cc2)cc1 returned VDR inhibitor inconclusive, KCNH2 3.1 inh -1, hERG WT inh 4, CBFb-RUNX1 inh 2%, MBNL1 CUG block -4% and PLK1 PBD block 21µM*.
For COc1ccc(C(=O)c2c(-c3ccc(OC)cc3)oc3ccccc23)cc1 the results were VDR inhibitor 4%, KCNH2 3.1 inh -71*, hERG WT inh -13 and PLK1 PBD block -7%.
CCCC[C@H](NC(C)=O)C(=O)N[C@@H](CCC(=O)O)C(=O)N[C@@H](Cc1cnc[nH]1)C(=O)N[C@H](Cc1ccccc1)C(=O)N[C@@H](CCCN=C(N)N)C(=O)N[C@H](Cc1c[nH]c2ccccc12)C(=O)NCC(N)=O was read as VDR inhibitor 17% and CBFb-RUNX1 inh -4%.
Screening CN(C)S(=O)(=O)c1ccc(C(=O)NCCSc2c(-c3ccc(Br)cc3)[nH]c3ccccc23)cc1 returned VDR inhibitor -18%.
For Cc1ccc(C(=O)NCC(c2ccco2)N2CCCCC2)s1 (stereo unspecified) the results were VDR inhibitor -7%, KCNH2 3.1 inh -71*, hERG WT inh 15 and PLK1 PBD block 1%.
Screening O=C(c1cc(Sc2cccc(Cl)c2)nc2ccccc12)N1CCN(c2ccccn2)CC1 returned VDR inhibitor 15%, KCNH2 3.1 inh -6, hERG WT inh 1, CBFb-RUNX1 inh -1%, MBNL1 CUG block 16% and PLK1 PBD block inconclusive.
`CCc1cc2c(cc3c(=O)n(CC(=O)N4CCN(C)CC4)ncn32)s1` gave VDR inhibitor inconclusive, KCNH2 3.1 inh 12, hERG WT inh 25, MBNL1 CUG block 8% and PLK1 PBD block 21µM*.
`O=C1CCC(=O)N1c1ccc(NC2CCN(Cc3ccccc3)CC2)c([N+](=O)[O-])c1` gave VDR inhibitor -7%, KCNH2 3.1 inh -2, hERG WT inh 6, CBFb-RUNX1 inh 10%, MBNL1 CUG block inconclusive and PLK1 PBD block -6%.
CCOC(=O)C1(Cc2cccc(OC)c2)CCN(Cc2ccccc2)CC1 was read as VDR inhibitor 1%, KCNH2 3.1 inh 10, hERG WT inh 7, CBFb-RUNX1 inh 5%, MBNL1 CUG block -5% and PLK1 PBD block -4%.
Screening N#C/C(=C/c1ccc([N+](=O)[O-])cc1)C(N)=O returned VDR inhibitor 79µM*, KCNH2 3.1 inh 1, hERG WT inh -3, CBFb-RUNX1 inh 14%, MBNL1 CUG block inconclusive and PLK1 PBD block -21%.
For CCC[C@@H]1CC2=CC(=O)CC[C@]2(C)[C@H]2CC[C@@]3(C)[C@@H](CC[C@@]34CCC(=O)O4)[C@H]12 the results were VDR inhibitor inconclusive and CBFb-RUNX1 inh 8%.
COc1ccccc1C(=O)Nc1ccc(S(=O)(=O)Nc2ncccn2)cc1 was read as VDR inhibitor -7%.
`CCCCC[C@H](O)/C=C/C=C\CCCCCCCC(=O)O` gave VDR inhibitor inconclusive and CBFb-RUNX1 inh 26%.
For CCN(CC)CCNC(=O)Nc1ccc2c(c1)N(Cc1ccccc1)C(=O)c1ccccc1S2 the results were VDR inhibitor 2%.
For COc1ccc(NC(=O)c2ccc3c(=O)n4nc(Nc5cccc(Cl)c5C)sc4nc3c2)cc1 the results were VDR inhibitor -2%.
`CCOc1cc(/C=C2\C(=N)N3N=CSC3=NC2=O)ccc1OS(=O)(=O)c1ccccc1` gave VDR inhibitor inconclusive, KCNH2 3.1 inh 3, hERG WT inh -10, MBNL1 CUG block -4% and PLK1 PBD block 24µM*.
For COCCNS(=O)(=O)c1ccc2c(c1)Cc1cc(S(=O)(=O)NCCOC)ccc1-2 the results were VDR inhibitor inconclusive, KCNH2 3.1 inh -1, hERG WT inh 20, MBNL1 CUG block 1% and PLK1 PBD block 19µM*.
`COc1ccc(-c2nnc(SCC(=O)Nc3ccc(F)cc3)s2)cc1` gave VDR inhibitor 3%.
